Measurements reported in PubChem BioAssay (NCI).
This is part of a sample that, as a whole, favours compounds with a hit. Of some 83,000 tested, about 20% had one in any assay.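 Single-concentration screen, 48 h exposure, 96-well plates. Endpoint: percent growth. Below 10 = active.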 Values without a mark were called inactive. Active and inactive are the calls of the source.

Key:
Assay in all cases: NCI-60 one-dose screen, 48 h (100 = growth as untreated, 0 = no growth, -100 = all killed)
[1] = test system: NCI-H226 lung; conditions: 10 µM
[2] = test system: NCI-H322M lung; conditions: 10 µM
[3] = test system: HOP-62 NSCLC; conditions: 10 µM
[4] = test system: NCI-H460 lung; conditions: 10 µM
[5] = test system: NCI-H522 lung; conditions: 10 µM
[6] = test system: A549/ATCC NSCLC; conditions: 10 µM
[7] = test system: DU-145 prostate; conditions: 10 µM
[8] = test system: K-562 leukemia; conditions: 10 µM
[9] = test system: SF-539 CNS; conditions: 10 µM
[10] = test system: M14 melanoma; conditions: 10 µM
[11] = test system: HCT-15 colon; conditions: 10 µM
[12] = test system: HT29 colon; conditions: 10 µM
[13] = test system: SNB-19 CNS; conditions: 10 µM
[14] = test system: U251 CNS; conditions: 10 µM
[15] = test system: PC-3 prostate; conditions: 10 µM
[16] = test system: LOX IMVI melanoma; conditions: 10 µM
[17] = test system: MOLT-4 leukemia; conditions: 10 µM
[18] = test system: SR leukemia; conditions: 10 µM
[19] = test system: RPMI-8226 leukemia; conditions: 10 µM
[20] = test system: MDA-MB-468 breast; conditions: 10 µM unless noted

SMILES | growth [1] | growth [2] | growth [3] | growth [4] | growth [5] | growth [6] | growth [7] | growth [8] | growth [9] | growth [10] | growth [11] | growth [12] | growth [13] | growth [14] | growth [15] | growth [16] | growth [17] | growth [18] | growth [19] | growth [20]
O=C1S/C(=C\c2ccc([N+](=O)[O-])cc2)C(=O)N1CCN1CCCCC1 | 105% | 107% | 112% | 115% | 99.7% | 110% | 119% | 98.1% | 112% | 98.6% | 92.6% | 121% | 98.6% | 102% | 94.3% | 98.6% | 101% | 111% | 106% | 99.5%
COc1cc(Nc2nc(O)c(/C=C3\C=Nc4ccccc43)s2)cc(OC)c1OC | -46.5% (active) | -47.7% (active) | -65.9% (active) | -77.6% (active) | -13.6% (active) | -69.4% (active) | -57.6% (active) | 3.33% (active) | -85.3% (active) | -18.7% (active) | -0.515% (active) | -50.7% (active) | -39.4% (active) | -79.8% (active) | -71.9% (active) | -61.5% (active) | 2.95% (active) | 2.6% (active) | -25.1% (active) | -19.9% (active)
COc1cc2oc(-c3cccc(C(=O)Nc4ccc(Cl)cc4)c3)cc(=O)c2c(OCCN)c1OC | -76.6% (active) | -93.7% (active) | -62.7% (active) | -87.2% (active) | -87.1% (active) | -58.3% (active) | -99% (active) | -43.9% (active) | -83.2% (active) | -89.7% (active) | -76.6% (active) | -91.2% (active) | -78.7% (active) | -84.2% (active) | -87.3% (active) | -84.3% (active) | -59.2% (active) | -48.6% (active) | -64.2% (active) | -73.4% (active)
COc1ccc(C2OC[C@@]3(C)C4CC[C@]5(C)C(CC=C6C7CC(C)(C)CC[C@]7(C(=O)O)CC[C@]65C)[C@@]4(C)C[C@@H](O)[C@@H]3O2)cc1 (stereo not given in full) | 84.5% | 83.5% | 95.5% | 69.1% | 57.1% | 39% | 76.3% | 44% | 95.7% | 96.8% | 56% | 70.8% | 90.9% | 50.7% | 49.2% | 70.8% | 47.2% | 54.7% | 40.3% | 75.9%
CC1[C@H]2[C@H](C[C@H]3[C@@H]4CC=C5c6sc(Nc7cccc(Cl)n7)nc6CC[C@]5(C)[C@H]4CC[C@@]32C)O[C@]12CC[C@@H](C)CO2 (stereo not given in full) | 81.5% | 102% | 116% | 85.7% | 65.8% | 96.1% | 99.1% | 54.5% | 110% | 77.4% | 73.9% | 100% | 96.6% | 92.2% | 48% | 79.6% | 79.8% | 65.3% | 56.5% | 93.6%
Cn1cc(-c2cc(N)n3nc(-c4cn(C)c5ccccc45)cc3n2)c2cc(F)ccc21 | -39.8% (active) | -19.1% (active) | -64.6% (active) | -61.6% (active) | -66.3% (active) | -23.5% (active) | -2.27% (active) | 0.146% (active) | -81.6% (active) | -83.6% (active) | -80.2% (active) | -72.2% (active) | -6.35% (active) | -77% (active) | -28% (active) | -86.2% (active) | -14.4% (active) | 9.63% (active) | -13.3% (active) | -36.3% (active)
C#CCOc1cc(N(CC)CC)ccc1C(C(=O)NC(C)(C)C)N(C(=O)C1CCc2cc(F)ccc2O1)c1ccc(F)cc1F (stereo not given) | 42.9% | 81.6% | 51.6% | 26.4% | 30.7% | 37.5% | 50.1% | 18.3% | 55.9% | 43.3% | 34.9% | 58.3% | 39.8% | 27.1% | 15% | -5.11% (active) | 6.84% (active) | 26.6% | 25.6% | 20.9%
Fc1ccc(/C=C/c2nc3ccccc3n3c(-c4ccc(Cl)cc4)nnc23)cc1 | 77.4% | 89.6% | 107% | 59.6% | -81.7% (active) | 82% | 68% | 10% | 85.5% | 63.8% | 24% | 59.5% | 86.2% | 73% | 72.5% | -89.2% (active) | 2.97% (active) | -3.04% (active) | 53.5% | -2.32% (active)
C#C[C@]1(O)CC[C@H]2[C@@H]3CC=C4c5sc(Nc6ccc(C(F)(F)F)cn6)nc5CC[C@]4(C)[C@H]3CC[C@@]21C | 16.2% | 13.7% | 10.9% | -35.8% (active) | -51.1% (active) | 7.15% (active) | 8.36% (active) | 7.48% (active) | -45.3% (active) | -21.4% (active) | -34.8% (active) | -31.8% (active) | 8.33% (active) | -82.9% (active) | 1.89% (active) | -98.5% (active) | -8.2% (active) | 1.07% (active) | -6.6% (active) | 4.25% (active)
COc1ccc(OC)c(-n2cc(C#N)c(N)c2C(=O)c2ccc(Cl)cc2Cl)c1 | 51.3% | 76.8% | 49.3% | 32.9% | 7.18% (active) | 51.9% | 65.6% | 14.1% | 25.6% | 23.5% | 21.6% | 4.43% (active) | 45.5% | 24.6% | 37.8% | 48.2% | 29.8% | 13.7% | 39% | 19.8%
CCOc1ccc(/C=N/NC(=O)Cn2nc(Cc3ccc(OC)cc3)c3onc(C)c3c2=O)cc1 | 6.7% (active) | 62.1% | 7.48% (active) | -7.59% (active) | 46.6% | 0.727% (active) | 14.4% | 44.7% | -32.6% (active) | 39% | 49.9% | 16.6% | 29% | 4.53% (active) | 18.3% | 4.69% (active) | 58.3% | 29.8% | 67.9% | 40.4%
COC(=O)CNC(=O)COc1c(OC)c(OC)cc2oc(-c3cccc(C(=O)Nc4ccc(Cl)cc4)c3)cc(=O)c12 | -51.4% (active) | 76.6% | -34.4% (active) | 12.6% | 64.9% | 75.4% | 33.6% | 50% | 16% | 7.29% (active) | 67.7% | 58.4% | 25.9% | 11.7% | 34.7% | -33.2% (active) | 88.6% | 61.2% | 53.7% | 94.6%
O=C(CN1CCN(c2ncnc3c2cnn3-c2ccccc2)CC1)Nc1ccc(Br)cc1 | 62.5% | 77.2% | 84.6% | 57.7% | -80.3% (active) | 75.2% | 67.9% | 42.8% | 82.3% | 59.3% | 45.2% | 73.3% | 69.3% | 76.2% | 49.1% | 81.8% | 15% | 40.3% | 42.6% | 49.2%
Nc1nnc(-c2c[nH]c3ncc(Br)cc23)c(-c2c[nH]c3ccc(Br)cc23)n1 | 35.8% | 63% | 44.5% | 26.5% | 21.9% | 48.7% | 32.5% | 15.2% | 19.9% | 34.5% | 31.7% | 30.9% | 46.7% | 38.3% | 26.6% | 37.6% | 5.25% (active) | 6.57% (active) | 10.9% | 8.52% (active)
COc1ccc(Cn2cc(C#N)c(N)c2C(C)=O)c(OC)c1 | 102% | 103% | 105% | 108% | 104% | 103% | 107% | 103% | 96.2% | 99.8% | 102% | 117% | 105% | 105% | 97.6% | 99.6% | 105% | 106% | 105% | 99.5%
